Source: PubChem (National Center for Advancing Translational Sciences (NCATS))
The list is not random: actives were taken first. Their share in the collection is about 19%.
Lassa entry inh – qHTS for Inhibitors of binding or entry into cells for Lassa Virus | Lassa virus pseudotype entry inhibition, cell reporter | Potency, µM (titrated, usually from 37.9 µM), for inactives: at the top dose activity change, negative = inhibition, usual class: inhibitors | actives 1.2% (n = 300,000); calls by dose curve; tested in HEK293 cells; further: potency means the concentration at half of the fitted maximal effect; on the % scale 0 is the no-effect control and ±100 the full control effect; nearly all actives have a fitted effect of over 50% in size
Pf growth 96h – Primary qHTS for delayed death inhibitors of the malarial parasite plastid, 96 hour incubation; actives 6.9% (n = 320,000); P. falciparum luciferase reporter growth, 96 h; Potency, µM (highest dose often 28.7 µM), inactives show at the highest dose activity change, negative = inhibition, hits mostly inhibitors; further: potency means the concentration at half of the fitted maximal effect; on the % scale 0 is the no-effect control and ±100 the full control effect
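96 h incubation, 37 C, 5% CO2, of luciferase-reporter P. falciparum-infected RBCs (2% hematocrit, 0.05% parasitemia final) with test compounds; endpoint luminescence.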
Shiga inhibitor – A qHTS for Small Molecule Inhibitors of Shiga Toxin; Vero cells, Shiga toxin protein synthesis inhibition reporter; inhibition, % at 38.7 µM; actives 9.2% (n = 290,000); AID 2315, 2010; in the data active means inhibition mostly above about 28%, no sharp cut-off; inactive means mostly below about 43%; further: 0% is about no effect
Marburg entry inh – qHTS for inhibitors of binding or entry into cells for Marburg Virus | Marburg virus pseudotyped entry inhibition, cell reporter | Potency, µM (highest dose often 37.8 µM), without a hit: at the highest dose activity change, negative = inhibition, actives largely listed as inhibitors | actives 1.8% (n = 300,000) | AID 540276, 2011; calls by dose curve; tested in HEK293 cells; further: potency means the concentration at half of the fitted maximal effect; on the % scale 0 is the no-effect control and ±100 the full control effect
Cycloheximide cs – Cycloheximide Counterscreen for Small Molecule Inhibitors of Shiga Toxin; cell reporter, cycloheximide protein synthesis inhibition counterscreen; actives 12% (n = 300,000); max response, %; AID 2314, 2010; in the data active means max response mostly above about 13%, no sharp cut-off; inactive means mostly below about 14%; further: read at 38.3 µM for the half of the compounds with a filed dose; 0% is about no effect
Pf growth 48h – Primary qHTS for delayed death inhibitors of the malarial parasite plastid, 48 hour incubation; P. falciparum luciferase growth in erythrocytes, 48 h; Potency, µM (titrated, usually from 28.7 µM), without a hit: at the highest dose activity change, negative = inhibition, most hits filed as inhibitors; actives 5.9% (n = 310,000); AID 504832, 2011; further: potency means the concentration at half of the fitted maximal effect; on the % scale 0 is the no-effect control and ±100 the full control effect
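A one-generation exposure of luciferase-tagged malaria parasites in RPMI 1640/Albumax erythrocyte culture, 37 C and 5% CO2. Inhibition is inferred from decreased luminescence after adding detection reagent.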
An asterisk follows results filed as active; ? = inconclusive; nt = no result given; [ ] = another dose, or the depositor's remark. Unless noted, the call rests on the fitted dose curve; in most records, active means well fitted inhibition curve with a large enough effect; inconclusive means small, poorly fitted or top-dose-only effect, or another doubt; inactive means no such curve, though single readings can be large or run the other way.

SMILES	Lassa entry inh	Pf growth 96h	Shiga inhibitor	Marburg entry inh	Cycloheximide cs	Pf growth 48h
O=C(O)c1cccc(NC(=S)N/N=C/c2ccccn2)c1	nt	?	131*	nt	51*	149%
CCOc1ccc(NC(=O)CSc2nnc(C3CC3)n2N)cc1	-28%	1%	-9	14%	-2	13%
CNc1nc(C)nc(N/N=C/c2ccccc2)n1	-1%[46.1 µM]	21%	53	6%[46.1 µM]	28*	101%
O=C(Nc1ccc(S(=O)(=O)N2CCCC2)cc1)c1ccc(CN2CCOCC2)cc1	?	24%	-9	?	-1	?
Cc1cc(C)c(C#N)c(SCC(=O)Nc2nnc(-c3ccccc3)s2)n1	-3%	nt	6	-2%[46.1 µM]	-2	4%
CC(C)(C)C(=O)NC1CCN(C(=O)N2CCCC2)CC1	-6%	?	-4	15%	-1	6%
COc1ccc(CN2CCN(S(=O)(=O)c3ccc(NC(C)=O)cc3)CC2)cc1OC	?	10µM*	-9	0%	14	?
COC(=O)N/N=C/c1cc(N=Nc2ccccc2)ccc1O	-2%	?	47	2%[46.1 µM]	25*	?
S=C(Nc1ccc2nccnc2c1)N1CCOCC1	2%	?	48*	?	37*	58%
Cc1ccc(S(=O)(=O)N2CCCC(C(=O)NCC3CCCO3)C2)cc1 (stereo not drawn)	nt	25%	-2	15%[46.1 µM]	-2	3%
CC(=O)Nc1cccc(-c2cc(-c3c(Cl)cccc3Cl)no2)c1	nt	-18%	4	nt	-3	?
Fc1ccc(-c2nnc(Cc3ccc(Cl)cc3)o2)cc1	nt	65%	59*	nt	36*	60%
O=C(Nc1ccc2nc3n(c(=O)c2c1)CCCCC3)c1ccccc1[N+](=O)[O-]	nt	7%	16	nt	16	-4%
COc1ccc(CCN(C)Cc2ccc(F)cc2F)cc1OC	-21%	28%	-9	-19%	9	nt
CCCNC(=S)Nc1ccc(Br)cc1	6%	-27%	15	1%	16	15%
CCCNC(=O)OC[C@H]1O[C@H](CCO/N=C(\C)CCN2CCc3nc(-c4ccccc4)c(-c4ccccc4)cc3C2)C=C[C@@H]1Oc1ccc(OC)cc1	3%	4.7µM*	34	-39%	1	5.9µM*
N=C1S/C(=C\c2ccco2)C(=O)N1c1ccc2c(c1)OCO2	-46%[46.1 µM]	?	74*	-26%	33*	?
O=C(CSC1=NCCS1)N1CCN(c2ccccc2)CC1	-2%	110%	38*	-5%	26*	-3%
O=C(COC(=O)Cc1cn2ccsc2n1)Nc1nc2ccccc2s1	20%	?	20	4%[46.1 µM]	16	12%
Cc1ccc(-n2nc3c(=O)n(C(C)C(=O)NCc4ccc(Cl)cc4)nc(C)c3c2C)cc1 (stereo not drawn)	nt	1.7µM*	-7	nt	15	?
CC(C)OCCCN1CC(=O)N2[C@@H](Cc3c([nH]c4ccccc34)C2(C)C)C1=O	-6%	?	-4	-15%	-1	nt
COc1cccc(N2CCN(C(=O)c3cnn(C(C)(C)C)c3C3CCN(C(=O)OC(C)(C)C)CC3)CC2)c1	1%[46.1 µM]	nt	nt	nt	nt	nt
O=C1OC(c2ccccc2)C(O)=C1c1ccccc1 (stereo not drawn)	-3%	nt	nt	-1%	nt	nt
COC(=O)c1c(NC(=O)c2ccco2)sc2c1CCN(C(C)C)C2	nt	?	-7	nt	1	-1%
Cc1cccn2cc(-c3ccc(S(=O)(=O)N4CCOCC4)cc3)nc12	-10%	-26%	-13	13%	-2	-23%
SMILES	Lassa entry inh	Pf growth 96h	Shiga inhibitor	Marburg entry inh	Cycloheximide cs	Pf growth 48h
Cc1[nH]c2ccc(C(=O)NC3CCC(C)CC3)cc2c1C (stereo not drawn)	nt	?	58*	nt	26*	12%
Cc1ccc(N2CCN(S(=O)(=O)c3c(C)[nH]c(=O)[nH]c3=O)CC2C)cc1 (stereo not drawn)	16%[46.1 µM]	nt	nt	nt	nt	nt
CCCCNC(=O)c1ccccc1NS(=O)(=O)c1ccc2c(c1)OCCO2	1%	nt	12	-17%	-3	?
CC(C)(C)NC(=O)NC12CC3CC(CC(C3)C1)C2	nt	15%	-10	nt	-1	9%
O=C(Nc1ccccc1)c1ccc(C(=O)Nc2ccccc2)nc1	22%	8%	49*	6%[46.1 µM]	16	46%
CCN1CCc2nc3ccccc3c(C(=O)Nc3ccc(F)cc3)c2C1	nt	?	-6	nt	-4	2.1µM*
CCn1c(N)nc2ccccc21	3%	35%	40	2%	15	27%
CCCN(CC1CCCO1)C(=O)CCc1nnc(-c2cc(C)on2)o1 (stereo not drawn)	30%[46.1 µM]	79%	51*	?	16*	5%
